Consider 82 molecules from PubChem BioAssay AID602393 (Broad Institute, 2012).

Out of some 350,000 compounds screened, about 7,000 (2%) were called active. Only a selection was taken, and actives are over-represented in it overall. Values without a mark were called inactive. Cut-off read from the data, not from the text of the source: active = activation above about 40%; inconclusive = no clear call, values can overlap the other calls; inactive = below that.

This test in a line: Bmi1 luciferase reporter increase in mESCs, primary screen, esBAF inhibitor project, mouse ES cells, Bmi1 luciferase knock-in, single point (AID 602393).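 Note: 0% = median of the plate's neutral control wells and 100% = double that signal; a rise in the Bmi1 reporter signal indicates esBAF inhibition.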 To be noted: 24 h, at 12.5 µM, stronger effect = higher value, 100% = twice the neutral-well signal.
For `N/C(=N\OC(=O)c1ccc2c(c1)OCO2)c1ccc(Br)cc1`, the reporter increase is 18.6%. For the molecule `CCC1([N+](=O)[O-])COC(c2ccc(C(C)C)cc2)OC1` (configuration not stated), the reporter increase was 98.9% (active). To `CCOC(=O)CC1(NC(=O)c2cc(COc3cncc(Cl)c3)on2)CCCCC1` belongs 2.06%. For `O=C(NCC[C@H]1CC[C@H](NS(=O)(=O)c2ccccc2)[C@H](CO)O1)c1cc(Cl)cc(Cl)c1`, the reporter increase is 1.99%. On to `Cc1ccccc1S(=O)(=O)NCC[C@@H]1CC[C@H](NC(=O)C2CC2)[C@@H](CO)O1`, for which the reporter increase is -5.25%. Turning to `O=C(O)C1CCN(C(=O)OCc2ccccc2)CC1`, the reporter increase is 59.3% (active).

For `CCCNC(=O)N1C[C@H](O)COC[C@H]2O[C@@H](CC(=O)NCc3ccncn3)CC[C@@H]21`, the reporter increase is -2.02%. Take `CN(c1ccc(O)cc1)c1nc(-c2cccnc2)cs1`: the reporter increase was 33.5%. Next, `COc1ccc(Cc2nnc(NC(=O)Cc3cccs3)s2)cc1`: -12.5%; `CC(=O)N(C)C[C@@H]1Oc2cc(-c3cccnc3)ccc2S(=O)(=O)N([C@H](C)CO)C[C@H]1C`: 2.38%; `C[C@H](CO)N1C[C@H](C)[C@H](CN(C)S(=O)(=O)c2ccccc2)Oc2ccc(NC(=O)Cn3cnnn3)cc2C1=O`: 2.23%. As to `CCCC(=O)Nc1ccc2c(c1)OC[C@@H](C)N(Cc1ccccc1F)C[C@@H](C)[C@H](OC)CN(C)C2=O`, the reporter increase was -2.03%. With `C[C@H](CO)N1C[C@H](C)[C@@H](CN(C)C)Oc2cc(C#Cc3ccccc3)ccc2S1(=O)=O`, the reporter increase is -3.93%. Regarding `COc1cccc(/C=N\Nc2nncc(-c3ccccc3)n2)c1`, the reporter increase is 4.67%. In the case of `Clc1ccc(-c2csc(-c3ccncc3)n2)cc1`, the reporter increase was 51.5% (active). Take `C[C@@H]1CCCCO[C@@H](CN(C)C(=O)C2CCCCC2)[C@H](C)CN([C@H](C)CO)C(=O)c2cc(NC(=O)CCC(F)(F)F)ccc2O1`: the reporter increase was 15.7%.

Take `CNC[C@H]1Oc2ccc(NS(=O)(=O)c3ccccc3)cc2CC(=O)N([C@H](C)CO)C[C@@H]1C`: the reporter increase is -1.73%. With `Cc1noc(C)c1NC(=O)N(C)C[C@@H]1Oc2ccc(NS(C)(=O)=O)cc2C(=O)N([C@H](C)CO)C[C@@H]1C`, the reporter increase was -2.07%.

In the case of `O=S(=O)(N[C@H]1CC[C@@H](CCNS(=O)(=O)c2ccccc2Cl)O[C@@H]1CO)c1ccccc1`, the reporter increase was 2.98%. Take `C[C@H](CO)N1C[C@H](C)[C@@H](CN(C)Cc2ccccn2)Oc2ncc(-c3cccc(F)c3)cc2C1=O`: the reporter increase was 0.648%. Next, `CNC[C@@H]1Oc2ccc(NS(=O)(=O)c3c(C)noc3C)cc2CC(=O)N([C@@H](C)CO)C[C@@H]1C`: 1.22%; `C/C(=N\Nc1nncc2ccccc12)c1ccc(Cl)c([N+](=O)[O-])c1`: 50.9% (active); `COc1ccc(NC(=O)N(C)C[C@@H]2OCc3ccccc3-c3c(n(C)c4ccccc34)C(=O)N([C@H](C)CO)C[C@H]2C)cc1`: -4.05%. For the molecule `O=C(c1c(Cl)nc2sccn12)N1CCCc2ccccc21`, the reporter increase is -5.89%.

`O=C(C[C@@H]1CC[C@H]2[C@@H](COC[C@@H](O)CN2S(=O)(=O)c2cccc(Cl)c2)O1)N1CCCCC1`: the reporter increase is -2.86%. With `Cc1nn(CC(=O)NCC2CCCO2)c(=O)c2cc3ccccc3n12` (configuration not stated), the reporter increase is -0.752%. `Cn1c(SCc2nc3ccccc3s2)nnc1-c1ccc2c(c1)OCO2`: the reporter increase was 66.4% (active).

Turning to `Cc1ccn2c(-c3csc(Nc4ccc(C(=O)O)cc4)n3)c(C)nc2c1`, the reporter increase is 3.65%. As for `O=C(Nc1nnc(C2CC2)s1)C1=NN(C2CCS(=O)(=O)C2)C(=O)CC1` (configuration not stated), the reporter increase is 4.96%. `O=C(C1CCC1)N1C[C@H]2[C@@H](c3ccccc31)[C@H](CO)N2C(=O)Nc1cccc(F)c1`: the reporter increase is -1.72%. `O=C(COC(=O)C1CCCO1)Nc1nc(-c2ccc(F)cc2)cs1` (configuration not stated): the reporter increase was 49.2% (active). With `Cc1cccc(-c2nc3ccc(C(=O)NCCN4CCN(C)CC4)cc3nc2-c2cccc(C)c2)c1`, the reporter increase is -7.08%.

Take `CN1CCN(C(=O)C[C@@H]2CC[C@@H]3[C@H](COC[C@H](O)CN3CC3CCOCC3)O2)CC1`: the reporter increase is 3.66%.

On to `Cc1noc(C)c1NC(=O)N(C)C[C@@H]1OCCCC[C@H](C)Oc2ccc(NC(=O)CCC(F)(F)F)cc2C(=O)N([C@@H](C)CO)C[C@@H]1C`, for which the reporter increase was -15%.

As to `C[C@H]1CN([C@@H](C)CO)C(=O)c2cc(C#CC(C)(C)O)cnc2O[C@H]1CN(C)C(=O)CC1CC1`, the reporter increase was 2.32%. For `O=C(CN1CCN(c2ccc(O)cc2)CC1)Nc1ccc(-c2ccccc2)cc1`, the reporter increase is -6.35%. Regarding `N#C/C=C1\Sc2ccccc2C(=O)N1CC(=O)N1CCN(S(=O)(=O)c2ccccc2)CC1`, the reporter increase was 76.9% (active). Next, `Cc1nc2ccc(C(=O)N/N=C/c3ccc(O)cc3)cc2[nH]1`: -6.33%. For `CCSc1nsc(NC(=O)Nc2cccc(C(C)=O)c2)n1`, the reporter increase is 7.31%. Consider `COc1ccc(C(=O)NC2=NCCS2)c(OC)c1`, for which the reporter increase was -5.27%. `COc1cc(Cl)ccc1OCc1cc(C(=O)N2CC[C@@H]3CCCC[C@H]3C2)no1`: the reporter increase is 52.6% (active). Regarding `Cc1noc(C)c1NC(=O)Nc1ccc2c(c1)C(=O)N([C@H](C)CO)C[C@H](C)[C@H](CN(C)S(=O)(=O)c1cccs1)O2`, the reporter increase is 1.55%. In the case of `Cc1ccc(S(=O)(=O)c2c(COC(=O)c3cccc(Cl)c3)c(-c3ccccc3)nn2C)cc1`, the reporter increase was 12.1%. For `CN1/C(=C\C(=O)c2cccnc2Cl)C(C)(C)c2ccccc21`, the reporter increase is 48.4% (active).

With `CN(C(=O)CSc1nnnn1-c1ccccc1)C1CCCCC1`, the reporter increase was 22.5%.

In the case of `O=C(C[C@H]1C[C@@H]2c3cc(NC(=O)CC4CC4)ccc3O[C@@H]2[C@H](CO)O1)NCc1ccccn1`, the reporter increase is 0.771%. `Cc1cccc(S(=O)(=O)N2C[C@@H]3[C@H](c4ccccc42)[C@H](CO)N3CC2CCOCC2)c1`: the reporter increase is 3.89%. To `Cc1noc(C)c1NC(=O)Nc1ccc2c(c1)C(=O)N([C@@H](C)CO)C[C@H](C)[C@@H](CN(C)C(=O)C1CCCCC1)OCCCC[C@@H](C)O2` belongs 3.6%. With `CC(C)N(C(=O)[C@H]1C[C@H](CC(=O)NCCC2=CCCCC2)C(=O)N2CCc3c([nH]c4cc(CCC(=O)N(C)C)ccc34)[C@]12C)C(C)C`, the reporter increase is 5.79%. To `CN1c2ccc(C#Cc3ccccc3F)cc2[C@@H]2[C@@H](CCN2C(=O)Cc2cccnc2)[C@H]1CO` belongs 1.33%. As for `COc1cccc(OCc2cc(C(=O)N3CCN(C(=O)c4ccco4)CC3)no2)c1`, the reporter increase is 70.2% (active). Take `O=C(CSc1nc2ccccc2c(=O)n1-c1ccc(F)cc1)NC1CC1`: the reporter increase is -5.85%.

For `CN1CCc2ccccc2C1Cc1ccccc1NC(=O)c1sc2ccccc2c1Cl` (configuration not stated), the reporter increase is 51%. On to `COc1cccc(CNC(=O)C[C@@H]2CC[C@@H]3[C@H](COc4ccc(NC(C)=O)cc4C(=O)N3C)O2)c1`, for which the reporter increase was -1.5%.

Turning to `Cc1csc(NC(=O)NC2(C(F)(F)F)Oc3ccccc3O2)n1`, the reporter increase is -3.69%.

As to `COc1ccccc1Cc1nc(-c2ccc(C)cc2)no1`, the reporter increase is 46.3% (active). Next, `COc1ccccc1-c1ccc2c(c1)O[C@H](CN(C)C(=O)c1cccnc1)[C@@H](C)CN([C@H](C)CO)S2(=O)=O`: 0.986%. Next, `CCOC(=O)N1CCC(NC(=O)CCc2ccccc2)CC1`: -4.64%. Consider `COc1ccccc1N1CCN(C(=O)Cn2nnc(-c3cccs3)n2)CC1`, for which the reporter increase was 3.41%. Regarding `C[C@@H]1CN([C@@H](C)CO)C(=O)c2cccc(NC(=O)Nc3ccc(C(F)(F)F)cc3)c2O[C@@H]1CN(C)S(=O)(=O)c1cccs1`, the reporter increase was 0.762%. As for `O=S(=O)(Nc1ccc2nc(N3CCOCC3)sc2c1)c1ccccc1`, the reporter increase was 73% (active). Turning to `S=C(NCCC1=CCCCC1)Nc1ccccc1`, the reporter increase is 51.5% (active). As to `CNC(=O)C[C@H]1CC[C@H]2[C@@H](COc3ccc(NC(=O)c4cccc(OC)c4)cc3C(=O)N2C)O1`, the reporter increase is 4.25%. Regarding `COc1ccc(-c2nnc(SCC(=O)c3cccs3)o2)c(OC)c1`, the reporter increase was 78.8% (active). To `C[C@@H]1CN([C@H](C)CO)C(=O)c2cc(C#CC3CC3)cnc2O[C@@H]1CN(C)Cc1ccccn1` belongs -2.08%. To `COc1ccc(-c2cnc3c(c2)C(=O)N([C@@H](C)CO)C[C@@H](C)[C@H](CN(C)C)O3)cc1` belongs -2.94%.

`O=C(NC1CCCCCC1)C1CCN(C(=O)c2ccc(Cl)cc2)CC1`: the reporter increase is 1.61%. `Cc1noc(C)c1NC(=O)Nc1ccc2c(c1)C(=O)N([C@H](C)CO)C[C@H](C)[C@H](CN(C)Cc1ccc(C(=O)O)cc1)OCCCC[C@H](C)O2`: the reporter increase was -3.6%.

As for `O=c1c2cc(Br)ccc2nc(-c2cccc(Cl)c2)n1O`, the reporter increase was -7.05%.

As to `Cc1ccc(-c2csc(NC(=O)c3cccs3)n2)cc1`, the reporter increase is 53.5% (active). Next, `C[C@@H]1CN([C@H](C)CO)S(=O)(=O)c2ccc(C#CC3CCCC3)cc2O[C@@H]1CN(C)Cc1ccccc1C(=O)O`: -3.9%.

With `COc1ccccc1CNC(=O)C[C@@H]1C[C@H]2c3cc(NC(=O)CN(C)C)ccc3O[C@H]2[C@@H](CO)O1`, the reporter increase was 0.071%. To `Cc1cc(C(=O)Nc2nnc(C3CC3)s2)c(C)s1` belongs 62.3% (active); to `Cn1cnc(CCNC(=O)[C@H]2[C@H](CO)[C@H]3Cn4c(cccc4=O)[C@H]3N2C(=O)Nc2ccccc2)c1`, 6.91%; to `CC(Cc1cccs1)NC(=O)NC1CCCCC1` (configuration not stated), 17.1%. For `CO[C@@H]1CN(C)C(=O)c2cc(NS(=O)(=O)c3cccc(Cl)c3)ccc2OC[C@@H](C)NC[C@@H]1C`, the reporter increase is 3.71%. Take `Cc1c(C(=O)OCC(=O)N2CCCC2=O)oc2ccccc12`: the reporter increase is 18.9%.

For the molecule `CN(C)c1ccc(/C=C2\NC(=S)N(Cc3ccccc3)C2=O)cc1`, the reporter increase was 42.2% (active).

As for `O=C(N[C@H]1CC[C@@H](CCNC(=O)C2CCC2)O[C@@H]1CO)c1ccncc1`, the reporter increase is -1.2%. As to `COC(=O)c1ccc(CNC(=O)c2ccc(S(=O)(=O)N3CCCCCC3)cc2)cc1`, the reporter increase is 1.32%. Turning to `O=C(NC(Cc1c[nH]c2ccccc12)C(=O)N/N=C/c1ccc(Br)cc1)c1cccs1` (configuration not stated), the reporter increase was 4.44%. As for `CCS(=O)(=O)Nc1ccc2c(c1)C(=O)N(C)C[C@@H](OC)[C@@H](C)CN(C(=O)COC)[C@H](C)CO2`, the reporter increase is -2.28%.
